Source: PubChem BioAssay AID1159580 (chemical genetic matrix, 2015)
Several values for one entry are separate records, joined by “and”; a condition that tells them apart may be missing. Equal entries are not always repeated. The campaign covered roughly 5,500 compounds. About 2,000 (36%) were called active. Not shown: some 18% with an inconclusive outcome. Cut-off read from the data, not from the text of the source: active = normalized growth mostly below about 0.91 (no sharp cut-off); inconclusive = no clear call, values can overlap the other calls; inactive = mostly above about 0.92. The list shows a part of the results.

Assay: chemical genetic growth profiling, strain panel (AID 1159580);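 note: tested at 20 µM; growth read once vehicle control cultures reached saturation at 30 °C; 1 = growth at the plate median or of vehicle wells; lower values mean less growth of the strain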
Settings: S. cerevisiae deletion strains, growth OD
[1] = locus YBR021W, strain FUR4, stronger effect = lower value
[2] = locus YBR229C, strain ROT2, stronger effect = lower value
[3] = locus YCL029C, strain bik1, stronger effect = lower value
[4] = locus YDL035C, strain GPR1, stronger effect = lower value
[5] = locus YDL074C, strain BRE1, stronger effect = lower value
[6] = locus YDL101C, strain DUN1, stronger effect = lower value
[7] = locus YDL134C, strain PPH21, stronger effect = lower value
[8] = locus YDL185W, strain tfp1, stronger effect = lower value
[9] = locus YDL192W, strain arf1, stronger effect = lower value
[10] = locus YDR101C, strain arx1, stronger effect = lower value
[11] = locus YDR150W, strain NUM1, stronger effect = lower value
[12] = locus YDR162C, strain NBP2, stronger effect = lower value
[13] = locus YDR318W, strain mcm21, stronger effect = lower value
[14] = locus YDR388W, stronger effect = lower value
[15] = locus YDR502C, strain sam2, stronger effect = lower value
[16] = locus YER110C, stronger effect = lower value
[17] = locus YER155C, strain BEM2, stronger effect = lower value
[18] = locus YER167W, strain BCK2, stronger effect = lower value
[19] = locus YGL078C, strain dbp3, stronger effect = lower value
[20] = locus YGL086W, strain mad1, stronger effect = lower value
[21] = locus YGL248W, strain PDE1, stronger effect = lower value
[22] = locus YGR135W, strain pre9, stronger effect = lower value
[23] = locus YGR252W, strain gcn5, stronger effect = lower value
[24] = locus YHR030C, strain SLT2, stronger effect = lower value
[25] = locus YHR079C, strain IRE1 (second series), stronger effect = lower value
[26] = locus YHR094C, strain hxt1, stronger effect = lower value
[27] = locus YHR129C, strain ARP1, stronger effect = lower value
[28] = locus YHR200W, strain rpn10, stronger effect = lower value
[29] = locus YIL066C, strain RNR3, stronger effect = lower value
[30] = locus YIL073C, strain SPO22, stronger effect = lower value
[31] = locus YIL125W, strain kgd1, stronger effect = lower value
[32] = locus YIR030C, strain dcg1, stronger effect = lower value
[33] = locus YJL095W, strain BCK1, stronger effect = lower value
[34] = locus YJL134W, strain LCB3, stronger effect = lower value
[35] = locus YJL168C, strain set2, stronger effect = lower value
[36] = locus YJL187C, strain SWE1 (second series), stronger effect = lower value
[37] = locus YJR043C, strain POL32, stronger effect = lower value
[38] = locus YKL009W, strain mrt4, stronger effect = lower value
[39] = locus YKL068W, stronger effect = lower value
[40] = locus YKL085W, strain MDH1 (second series), stronger effect = lower value
[41] = locus YKL085W, strain MDH1, stronger effect = lower value
[42] = locus YKR001C, strain vps1, stronger effect = lower value
[43] = locus YLR039C, strain RIC1, stronger effect = lower value
[44] = locus YLR058C, strain SHM2, stronger effect = lower value
[45] = locus YLR102C, strain apc9, stronger effect = lower value
[46] = locus YLR262C, strain YPT6, stronger effect = lower value
[47] = locus YLR268W, strain sec22, stronger effect = lower value
[48] = locus YLR330W, strain CHS5, stronger effect = lower value
[49] = locus YLR342W, strain FKS1 (second series), stronger effect = lower value
[50] = locus YLR371W, strain rom2, stronger effect = lower value
[51] = locus YLR418C, strain cdc73, stronger effect = lower value
[52] = locus YML016C, strain PPZ1, stronger effect = lower value
[53] = locus YML032C, strain rad52, stronger effect = lower value
[54] = locus YML124C, strain tub3, stronger effect = lower value
[55] = locus YMR078C, strain ctf18, stronger effect = lower value
[56] = locus YMR223W, strain ubp8, stronger effect = lower value
[57] = locus YMR307W, strain GAS1, stronger effect = lower value
[58] = locus YNL067W, strain RPL9B, stronger effect = lower value
[59] = locus YNL153C, strain GIM3, stronger effect = lower value
[60] = locus YNL233W, strain BNI4, stronger effect = lower value
[61] = locus YNL250W, strain rad50, stronger effect = lower value
[62] = locus YNL271C, strain bni1, stronger effect = lower value
[63] = locus YNL298W, strain CLA4, stronger effect = lower value
[64] = locus YNL307C, strain MCK1, stronger effect = lower value
[65] = locus YNL322C, strain KRE1, stronger effect = lower value
[66] = locus YNR052C, strain pop2, stronger effect = lower value
[67] = locus YOL147C, strain pex11, stronger effect = lower value
[68] = locus YOR061W, strain CKA2, stronger effect = lower value
[69] = locus YOR069W, strain VPS5, stronger effect = lower value
[70] = locus YOR136W, strain idh2, stronger effect = lower value
[71] = locus YOR144C, strain elg1, stronger effect = lower value
[72] = locus YOR184W, strain ser1, stronger effect = lower value
[73] = locus YOR316C, strain cot1, stronger effect = lower value
[74] = locus YPR119W, strain clb2, stronger effect = lower value
[75] = locus YPR141C, strain kar3, stronger effect = lower value
[76] = locus YPR163C, strain tif3, stronger effect = lower value
[77] = locus YPR167C, strain met16, stronger effect = lower value
[78] = strain wtn01, stronger effect = lower value

Measured: normalized growth

COC(=O)/C(C)=C\CC12OC(C)(C)C3CC(C=C4C(=O)c5c(O)c6c(c(CCC(C)(C)Cl)c5OC431)OC1(C)CCC(=C(C)C)C6C1)C2=O (configuration not stated)
inactive: [1] 0.981 | [2] 1.02 | [3] 0.997 | [4] 1.01 | [5] 0.994 | [6] 0.999 | [7] 0.976 | [8] 1.01 | [9] 0.985 | [10] 0.992 | [11] 1.02 | [12] 1.01 | [13] 0.985 | [14] 1.01 | [15] 0.961 | [16] 1.02 | [17] 1.01 | [18] 1.01 | [19] 0.994 | [20] 0.962 | [21] 0.98 | [22] 0.982 | [23] 0.919 | [24] 1.02 | [25] 1 | [26] 1 | [27] 1.01 | [28] 0.984 | [29] 1.01 | [30] 0.987 | [31] 0.985 | [32] 1.01 | [33] 0.959 | [34] 1.03 | [35] 1.01 | [36] 0.986 | [37] 1.02 | [38] 0.979 | [39] 0.999 | [40] 0.997 | [41] 0.997 | [42] 0.952 | [43] 0.957 | [44] 1 | [45] 1.01 | [46] 0.946 | [47] 0.975 | [48] 1.01 | [49] 0.957 | [50] 1.02 | [52] 1.01 | [53] 0.988 | [54] 1.02 | [55] 1 | [56] 0.985 | [57] 0.955 | [58] 1.02 | locus YNL128W, strain TEP1, stronger effect = lower value 1.04 | [59] 1 | [60] 0.993 | [61] 1.01 | [62] 1.01 | [63] 1.01 | [64] 0.981 | [65] 1.03 | [66] 0.989 | locus YOL006C, strain TOP1, stronger effect = lower value 1.06 | locus YOL012C, strain htz1 0.7 | [67] 1 | [68] 0.999 | [69] 1.02 | [70] 0.987 | [71] 1 | [72] 0.977 | [73] 0.999 | [74] 1.01 | [75] 1.02 | [76] 1 | [77] 0.982 | [78] 0.969
active: [51] 0.834

CC(C)=CCCC1(C)C=Cc2c(O)c3c(c(CC=C(C)C)c2O1)OC12C(=CC4CC1C(C)(C)OC2(C/C=C(\C)C(N)=O)C4=O)C3=O (configuration not stated)
inactive: [1] 0.922 | [2] 1 | [3] 0.977 | [4] 0.932 | [5] 0.899 | [6] 0.96 | [7] 0.914 | [8] 0.996 | [10] 0.958 | [11] 1 | [12] 0.92 | [13] 0.941 | [14] 0.96 | [15] 0.924 | locus YEL061C, strain CIN8, stronger effect = lower value 0.967 | [16] 0.999 | [18] 0.965 | [19] 0.963 | [20] 0.947 | [21] 0.894 | [22] 0.923 | [23] 0.856 | [24] 0.995 and 0.925 | [25] 0.99 | locus YHR079C, strain IRE1, stronger effect = lower value 0.933 | [26] 0.995 | [27] 0.944 | [28] 0.946 | [29] 0.878 | [30] 0.801 | [31] 0.943 | [32] 0.959 | [33] 0.875 and 0.963 | [34] 1 | [35] 0.987 | [36] 0.929 | [37] 0.981 | locus YJR066W, strain TOR1, stronger effect = lower value 0.906 | locus YJR075W, strain HOC1, stronger effect = lower value 0.944 | [38] 0.931 | [39] 0.995 | [40] 0.99 | [41] 0.99 | locus YKL190W, strain CNB1, stronger effect = lower value 0.985 | [43] 0.898 | [44] 0.946 | [45] 1.01 | [46] 0.946 | [47] 0.896 | [48] 0.95 | [49] 0.913 | [50] 0.989 | [52] 0.969 | [53] 0.96 | [54] 0.985 | [55] 0.971 | [56] 0.95 | locus YMR263W, strain SAP30, stronger effect = lower value 0.968 | [57] 0.833 | [58] 0.951 | [59] 0.958 | locus YNL183C, strain NPR1, stronger effect = lower value 0.868 | [60] 0.915 | [61] 0.983 | [62] 0.993 | [63] 0.989 | [65] 0.976 | [66] 0.981 | locus YOL012C, strain htz1 0.568 | [67] 0.944 | [68] 0.963 | [69] 0.99 | [70] 0.98 | [71] 0.987 | locus YOR231W, strain MKK1, stronger effect = lower value 0.937 | [73] 0.995 | locus YPL055C, strain LGE1, stronger effect = lower value 0.866 | locus YPL256C, strain CLN2, stronger effect = lower value 0.944 | [74] 0.989 | [75] 0.996 | [76] 0.982 | [77] 0.958 | [78] 0.937
active: [9] 0.913 | [17] 0.89 | locus YGR229C, strain SMI1, stronger effect = lower value 0.761 | [42] 0.842 | locus YLR113W, strain HOG1, stronger effect = lower value 0.852 | [51] 0.699 | [64] 0.844 | [72] 0.872
